In PubChem BioAssay AID1347420 (Sanford-Burnham Center for Chemical Genomics, 2020):
Where “and” joins values, the source holds several entries; their conditions need not be identical. Equal entries are not always repeated. In all, about 1,300 compounds went through this assay and about 980 (75%) were called active. Not shown: some 4% with an inconclusive outcome. The list shows a part of the results. Unmarked numbers belong to inactive results.

molecular target: Sulfhydryl oxidase 1 (Homo sapiens) (UniProt O00391); experiment: inhibition of human sulfhydryl oxidase QSOX1 – biochemical, HyperBlu H2O2 luminescence, HTS, primary screen (AID 1347420); conditions: recombinant QSOX1, HyperBlu H2O2 luminescence; at 12.5 µM; active compounds read high; active = any value above zero; further: values above 100% were filed as inconclusive
Sequence (O00391 whole entry, looked up): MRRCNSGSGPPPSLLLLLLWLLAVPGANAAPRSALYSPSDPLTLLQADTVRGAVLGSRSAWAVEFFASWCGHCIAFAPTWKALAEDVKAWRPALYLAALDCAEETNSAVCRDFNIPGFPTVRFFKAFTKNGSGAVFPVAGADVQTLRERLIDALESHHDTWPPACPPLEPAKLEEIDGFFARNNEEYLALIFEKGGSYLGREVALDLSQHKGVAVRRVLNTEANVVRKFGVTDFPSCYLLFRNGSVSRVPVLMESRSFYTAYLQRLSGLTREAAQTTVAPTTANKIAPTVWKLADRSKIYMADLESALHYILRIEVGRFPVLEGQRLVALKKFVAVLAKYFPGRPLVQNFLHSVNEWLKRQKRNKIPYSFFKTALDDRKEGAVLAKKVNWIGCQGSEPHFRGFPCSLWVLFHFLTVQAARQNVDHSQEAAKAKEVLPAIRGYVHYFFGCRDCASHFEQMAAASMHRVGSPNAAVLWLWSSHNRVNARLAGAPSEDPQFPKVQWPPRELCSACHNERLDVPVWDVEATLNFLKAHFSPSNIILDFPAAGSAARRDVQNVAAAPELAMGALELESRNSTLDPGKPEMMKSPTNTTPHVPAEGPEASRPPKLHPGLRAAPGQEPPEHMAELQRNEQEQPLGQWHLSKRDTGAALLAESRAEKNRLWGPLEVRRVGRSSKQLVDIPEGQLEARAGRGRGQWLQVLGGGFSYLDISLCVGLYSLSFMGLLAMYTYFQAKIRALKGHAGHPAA

| Compound | inhibition |
| --- | --- |
| O=C(NCCN1CCOCC1)c1ccc(Cl)cc1 | 5.4% (active) |
| Nc1nc(SCc2ccc([N+](=O)[O-])cc2)c2ncn([C@@H]3O[C@H](CO)[C@H](O)C3O)c2n1 (stereo partly drawn) | 33.7% (active) |
| Cc1ccc(Cl)c(Nc2ccccc2C(=O)O)c1Cl | 7.8% (active) |
| CCCCCC[C@@H]([C@@H](C)O)n1cnc2c(N)ncnc21 | 7.4% (active) |
| Nc1nc(Cl)nc2c1ncn2[C@@H]1O[C@H](CO)[C@H](O)C1O (stereo partly drawn) | 13.7% (active) |
| N=C(N)SCCN | -3.9% |
| O=c1c(-c2ccc(O)cc2)coc2cc(O)cc(O)c12 | 33.2% (active) |
| Cn1cc(C(=O)OCC2CCN(CCNS(C)(=O)=O)CC2)c2ccccc21 | -1% |
| NS(=O)(=O)C#Cc1ccccc1 | 7% (active) |
| O=C1NC(=O)/C(=C/c2ccc3c(c2)OC(F)(F)O3)S1 | 21.2% (active) |
| Oc1cc(O)c2c(c1)O[C@H](c1ccc(O)c(O)c1)[C@@H](O)C2 | 72.1% (active) |
| CNCC(O)c1ccc(O)c(O)c1 (stereo not drawn) | 39.2% (active) |
| OC(CCN1CCCCC1)(c1ccccc1)C1CC2C=CC1C2 (stereo not drawn) | 8.3% (active) |
| O=c1cc(-c2ccc(O)cc2)oc2cc(O)cc(O)c12 | 88.8% (active) |
| CN1CCN(CC(=O)N2c3ccccc3C(=O)Nc3cccnc32)CC1 | -3.2% |
| CCN(CC)CCOCCOC(=O)C1(c2ccccc2)CCCC1 | -2.7% |
| Cc1ccc(/C(=C\CN2CCCC2)c2ccccn2)cc1 | -62.9% |
| COc1cc(N)c(Cl)cc1C(=O)OCCN1CCCCC1 | -7.9% |
| CC(C)(C)c1ccc(C(O)CCCN2CCC(C(O)(c3ccccc3)c3ccccc3)CC2)cc1 (stereo not drawn) | 6.1% (active) |
| O=C1Nc2ccc(I)cc2/C1=C/c1cc(Br)c(O)c(Br)c1 | 97.8% (active) |
| COc1ccccc1N1CCN(CCCNc2cc(=O)n(C)c(=O)n2C)CC1 | 22% (active) |
| OCCN1CCN(CC/C=C2/c3ccccc3Sc3ccc(C(F)(F)F)cc32)CC1 | 3.4% (active) |
| CNC[C@H](O)c1cccc(O)c1 | 17% (active) |

| Compound | inhibition |
| --- | --- |
| N=C(N)SCCc1cnc[nH]1 | -0.5% |
| CCOC(=O)Nc1ccc(NCc2ccc(F)cc2)nc1N | 40% (active) |
| C[C@](N)(Cc1ccc(O)c(O)c1)C(=O)O | 36.6% (active) |
| O=c1cc(N2CCOCC2)oc2c(-c3ccccc3)cccc12 | 4.6% (active) |
| Cn1c(=O)c2c(ncn2C)n(C)c1=O | -2% |
| CCNC(=O)[C@H]1O[C@@H](n2cnc3c(N)nc(NCCc4ccc(CCC(=O)O)cc4)nc32)C(O)[C@H]1O (stereo partly drawn) | 45.5% (active) |
| CCCn1c(=O)c2[nH]c(C3CCCC3)nc2n(CCC)c1=O | 5.5% (active) |
| O=C(O)[C@H]1NCCC[C@H]1C(=O)O | -4.7% |
| Clc1ccc2nsnc2c1NC1=NCCN1 | -10.4% |
| CN1CCc2cccc3c2C1Cc1ccc(O)c(O)c1-3 (stereo not drawn) | 73.2% (active) |
| Oc1ccc(C2CNCc3sccc32)cc1O (stereo not drawn) | 68.4% (active) |
| CCCCCN(CCCCC)C(=O)C(CCC(=O)O)NC(=O)c1ccc(Cl)c(Cl)c1 (stereo not drawn) | 13.5% (active) |
| NC(N)=N/N=C/c1c(Cl)cccc1Cl | -6.1% |
| N#C/C(=C\c1ccc(-c2cc(Cl)ccc2Cl)o1)C(=O)Nc1cccc2ncccc12 | 6.8% (active) |
| CNCCCN1c2ccccc2CCc2ccccc21 | 34.2% (active) |
| CN1C(C(=O)Nc2ccccn2)=C(O)c2ccccc2S1(=O)=O | 35.6% (active) |
| CC(C)(C(=O)O)c1ccc(C(O)CCCN2CCC(C(O)(c3ccccc3)c3ccccc3)CC2)cc1 (stereo not drawn) | -4.1% |
| NC(=O)NO | 11.4% (active) |
| O=c1n(CCCN2CCN(c3cccc(Cl)c3)CC2)nc2ccccn12 | 45.2% (active) |
| CN(C)[C@@H]1C(=O)C(C(N)=O)=C(O)[C@@]2(O)C(=O)C3=C(O)c4c(O)ccc(Cl)c4[C@@H](O)[C@H]3C[C@@H]12 | 49.5% (active) |
| Cn1c(=O)c2[nH]c(-c3ccccc3)nc2n(C)c1=O | 14.7% (active) |
| COc1cc(C(O)C(=O)O)ccc1O (stereo not drawn) | 12.1% (active) |
| CC(C)(C)[C@]1(O)CCN2C[C@H]3c4ccccc4CCc4cccc(c43)[C@@H]2C1 | -3.5% |

| Compound | inhibition |
| --- | --- |
| Clc1ccc2c(c1)N=C(N1CCNCC1)c1ccccc1N2 | 69.5% (active) |
| O=C(/C=C/c1ccc(O)c(O)c1)OCCc1ccccc1 | 98.9% (active) |
| CSc1ccccc1N1CCN(CCCCCC(=O)NC2CCCc3ccccc32)CC1 (stereo not drawn) | 11.3% (active) |
| NCCCCCCCCCCN | 12.8% (active) |
| OC(CN1CCC(Cc2ccc(F)cc2)CC1)c1ccc(Cl)cc1 (stereo not drawn) | 1.3% (active) |
| CC(=O)OCC(=O)[C@@]1(O)CC[C@H]2[C@@H]3CCC4=CC(=O)CC[C@]4(C)[C@H]3C(=O)C[C@@]21C | 6.5% (active) |
| CC1COc2c(N3CCN(C)CC3)c(F)cc3c(=O)c(C(=O)O)cn1c23 (stereo not drawn) | 5.3% (active) |
| CCN(c1nc(N)c(C(=O)N=C(N)N)nc1Cl)C(C)C | 22.6% (active) |
| CC(C)C[C@H](NC(=O)[C@H](O)[C@H](N)Cc1ccccc1)C(=O)O | -3.8% |
| N[C@@H](Cc1cnc[nH]1)C(=O)O | -5.8% |
| CCCCN1CCC(n2c(=O)[nH]c3ccccc32)CC1 | 16.3% (active) |
| CC(=O)O[C@H]1Cc2ccccc2N(C(N)=O)c2ccccc21 | -8.4% |
| C=C1C(=O)O[C@@H]2[C@H]3O[C@]3(C)CCC=C(C)CC[C@@H]12 | -3.6% |
| COc1ccc2[nH]cc(CCNC(C)=O)c2c1 | 15.6% (active) |
| O=C(O)c1ccccc1Nc1cccc(OCc2ccc3ccccc3n2)c1 | 70.1% (active) |
| O=C(O)/C(=C/c1c(C(=O)O)[nH]c2cc(Cl)cc(Cl)c12)c1ccccc1 | 12.3% (active) |
| CC(C)NCC(O)c1ccc(O)c(O)c1 (stereo not drawn) | 29% (active) and 11.6% (active) |
| CC1=C(C)C(=O)C(CCCCC#CCCCC#CCO)=C(C)C1=O | 32.9% (active) |
| CCN(CC)c1ncnc2c1ncn2[C@@H]1O[C@H](COP(=O)(O)OP(=O)(O)C(Br)(Br)P(=O)(O)O)[C@@H](O)[C@H]1O | -3% |
| c1ccc(C(NCc2cccnc2)(c2ccccc2)c2ccccc2)cc1 | 2.5% (active) |
| N#Cc1cc2nc(O)c(O)nc2cc1[N+](=O)[O-] | 69.8% (active) |
| Nc1ncnc2c1ncn2[C@@H]1O[C@H](COP(=O)(O)OP(=O)(O)OP(=O)(O)OP(=O)(O)OC[C@@H]2O[C@H](n3cnc4c(N)ncnc43)C(O)[C@@H]2O)[C@H](O)C1O (stereo partly drawn) | 11.6% (active) |
| CCN1/C(=C/C(C)=O)Sc2ccc(OC)cc21 | 58.1% (active) |

| Compound | inhibition |
| --- | --- |
| [Li+] | 6.5% (active) |
| CN[C@H](CC(=O)O)C(=O)O | 15.9% (active) |
| CN1CCN(C2=Nc3ccccc3Oc3ccc(Cl)cc32)CC1 | -12.8% |
| O=C1NC(=O)/C(=C/c2ccc3nccnc3c2)S1 | 5.7% (active) |
| CNC(=O)[C@H]1O[C@@H](n2cnc3c(NCc4ccc(N)cc4)ncnc32)C(O)[C@H]1O (stereo partly drawn) | 32.2% (active) |
| O=C(O)c1cc2cc(F)ccc2[nH]1 | 1% (active) |
| COc1ccc(CCn2nnnc2C2(c3ccc(C)cc3)CC2)cc1 | 14.5% (active) |
| COc1cc(Cc2cnc(N)nc2N)cc(OC)c1OC | -13.7% |
| O=C(c1ccc(F)cc1)C1CCN(CCn2c(=O)[nH]c3ccccc3c2=O)CC1 | -10.7% |
| CCCCNc1ccc(C(=O)OCCN(C)C)cc1 | 9.2% (active) |
| CN(C)C(=O)/N=N/C(=O)N(C)C | 13.5% (active) |
| CC(C)c1ccc2c(c1)c(SC(C)(C)C)c(CC(C)(C)C(=O)O)n2Cc1ccc(Cl)cc1 | 0.2% (active) |
| CC(C(O)c1ccc(O)cc1)N1CCC(Cc2ccccc2)CC1 (stereo not drawn) | 4% (active) |
| Cc1cccc(/C=C/c2ccccc2)n1 | 3.6% (active) |
| NC(CCCP(=O)(O)O)C(=O)O (stereo not drawn) | 4% (active) |
| NCC(O)c1ccc(O)c(O)c1 (stereo not drawn) | 43.6% (active) |
| COc1ccc2cc([C@H](C)C(=O)O)ccc2c1 | -13.9% |
| COc1cc2c(cc1OC)-c1cc(=Nc3c(C)cc(C)cc3C)n(C)c(=O)n1CC2 | 4.4% (active) |
| Nc1ncnc2c1ncn2C1CCCO1 (stereo not drawn) | -13.6% |
| O=C(C1CCCCC1)N1CC(=O)N2CCc3ccccc3C2C1 (stereo not drawn) | 8% (active) |
| O=C(O)Cc1c[nH]c2ccc(O)cc12 | 47.5% (active) |
| Cc1cccc(C2CN(C)CCc3c2cc(O)c(O)c3Cl)c1 (stereo not drawn) | 97.2% (active) |
| Cn1c(=O)[nH]c2ncn(C)c2c1=O | -0.4% |

| Compound | inhibition |
| --- | --- |
| CC(=O)N[C@H]1[C@H]([C@H](O)[C@H](O)CO)OC(C(=O)O)=C[C@@H]1O | 18.1% (active) |
| Cc1ccc(S(=O)(=O)N[C@@H](Cc2ccccc2)C(=O)CCl)cc1 | 4% (active) |
| O=c1[nH]ccc2c(O)cccc12 | 41.9% (active) |
| CCCCCCC/C=C\CCCCCCCCC(=O)O | 11% (active) |
| [N-]=[N+]=Nc1ccc(C(=O)CSC[C@H](NC(=O)CC[C@H](N)C(=O)O)C(=O)NCC(=O)O)cc1 | 19.5% (active) |
| CCC(NC(C)C)C(O)c1ccc(O)c(O)c1 (stereo not drawn) | 38.5% (active) |
| O=C(/C=C/c1ccc(O)cc1)c1ccc(O)cc1O | 58.4% (active) |
| OCC1O[C@H]([S-])[C@@H](O)C(O)[C@@H]1O.[Au+] (stereo partly drawn) | 29.5% (active) |
| c1ccc([C@H]2CN3CCSC3=N2)cc1 | 10.2% (active) |
| CCCC(C(=O)OCCN(CC)CC)(c1ccccc1)c1ccccc1 | 6.2% (active) |
| Oc1ccc(/C=C/c2cc(O)cc(O)c2)cc1 | 78% (active) |
| Nc1nc2c(ncn2[C@@H]2O[C@H](CO)[C@@H](O)[C@@H]2O)c(=O)[nH]1 | 7.5% (active) |
| NCC(O)(CS(=O)(=O)O)c1ccc(Cl)cc1 (stereo not drawn) | -0.3% |
| NC(=O)c1ccc2[nH]ccc2c1 | -15.5% |
| CC(=O)N1CCN(c2ccc(OC[C@H]3CO[C@](Cn4ccnc4)(c4ccc(Cl)cc4Cl)O3)cc2)CC1 | 56.3% (active) |
| COc1cc([C@@H]2c3cc4c(cc3[C@@H](O[C@@H]3O[C@@H]5CO[C@@H](C)O[C@H]5[C@H](O)[C@H]3O)[C@H]3COC(=O)[C@H]23)OCO4)cc(OC)c1O | 31.7% (active) |
| O=C1N=C([O-])CN1/N=C/C1=C[C+]=C(c2ccc([N+](=O)[O-])cc2)O1 | 53% (active) |
| O=C1Cc2c([nH]c3ccc(Br)cc23)-c2ccccc2N1 | 1.7% (active) |
| N[C@H](CCCP(=O)(O)O)C(=O)O | 13.7% (active) |
| CCCCCCCCCC(=O)NC(CN1CCOCC1)[C@H](O)c1ccccc1 (stereo partly drawn) | -17.8% |
| O=C(O)CC1CCCc2ccccc2C1O (stereo not drawn) | 8.6% (active) |
